In the library only some 3.2% were active in any assay of this set; here they are far more common.
FMDV inh: blocks foot and mouth disease virus; FMDV antiviral cell-based qHTS; actives 1.2% (n = 410,000); AID 1159524; Potency, µM (highest dose often 57.9 µM), for inactives: at the top dose activity change, negative = inhibition, hits mostly inhibitors; calls by dose curve; tested in HEK293T cells; note: read-out not given here; nearly all actives have a fitted effect of over 45% in size
Lassa entry inh: Lassa virus entry inhibition. Lassa virus pseudotype entry inhibition, cell reporter. Potency, µM (top dose mostly 37.9 µM), for inactives: top-dose activity change, negative = inhibition, usual class: inhibitors. actives 1.2% (n = 300,000); calls by dose curve; tested in HEK293 cells; note: nearly all actives have a fitted effect of over 50% in size
VACV mCherry inh: inhibitors of vaccinia virus infection (mCherry reporter signal) | Vaccinia virus mCherry reporter infection, fluorescence | Potency, µM (highest dose often 36.5 µM), for the others: top-dose activity change, negative = inhibition, most hits filed as inhibitors | actives 0.63% (n = 310,000) | AID 720579; calls by dose curve; tested in A549 cells; note: nearly all actives have a fitted effect of over 35% in size
VACV Venus inh: inhibitors of vaccinia virus (Venus reporter); Vaccinia virus Venus reporter expression, fluorescence; Potency, µM (highest dose often 36.5 µM), inactives show top-dose activity change, negative = inhibition, most hits filed as inhibitors; actives 0.46% (n = 330,000); AID 720580; calls by dose curve; tested in A549 cells; note: nearly all actives have a fitted effect of over 30% in size
Marburg entry inh: Marburg virus entry inhibition; Marburg virus pseudotyped entry inhibition, cell reporter; Potency, µM (highest dose often 37.8 µM), without a hit: at the top dose activity change, negative = inhibition, most hits filed as inhibitors; actives 1.8% (n = 300,000); calls by dose curve; tested in HEK293 cells
* marks the source's active call; other numbers are inactive results; [ ] = another dose, or the depositor's remark. % is set by controls: 0 for no effect and ±100 for the full control effect; potency is the fitted concentration of half-maximal effect.

How did Cc1oc(-c2ccc(Cl)cc2)nc1CN1CCCC(C(=O)NCc2ccc(Cl)cc2)C1 (configuration not stated) do in these assays?
FMDV inh: 35.5µM*; Lassa entry inh: 9.5%[46.1 µM]; VACV mCherry inh: -21.4%; VACV Venus inh: -16.4%; Marburg entry inh: 9.3%[46.1 µM]

How did CC(C)OC(=O)c1c(N)n(CCCN2CCOCC2)c2nc3ccccc3nc12 do in these assays?
FMDV inh: 2.8%; Lassa entry inh: 4.9%; VACV mCherry inh: -18.3%; VACV Venus inh: -10.4%; Marburg entry inh: -13.1%

How did CCc1ccc(S(=O)(=O)Nc2ccc(O)c3c(=O)cc(-c4ccccc4Cl)oc23)cc1 do in these assays?
FMDV inh: 36.1%; VACV mCherry inh: -8.9%; VACV Venus inh: -29.9%

How did Cc1ccccc1NC(=O)Cn1nnc(C(=O)NCc2ccco2)c1N do in these assays?
FMDV inh: 0.8%; Lassa entry inh: -4.3%[46.1 µM]; VACV mCherry inh: inconclusive; VACV Venus inh: 3.98µM*; Marburg entry inh: inconclusive

What do the screens show for `COc1cccc(C(=O)Nc2ccc(Cl)c(-c3nc4ccccc4[nH]3)c2)c1`?
FMDV inh: inconclusive; Lassa entry inh: inconclusive; VACV mCherry inh: -22.3%; VACV Venus inh: inconclusive; Marburg entry inh: inconclusive

How did O=C1C(Nc2ccccc2)=C(N2CCCCC2)C(=O)c2ccccc21 do in these assays?
FMDV inh: -3.3%; Lassa entry inh: -17.0%; VACV mCherry inh: 15.0%[1.46 µM]; VACV Venus inh: inconclusive; Marburg entry inh: inconclusive

Results for CN(Cc1cccs1)c1nc(-c2cccnc2)nc2ccccc12 ?
FMDV inh: 31.6µM*; Lassa entry inh: -17.1%; VACV mCherry inh: -15.1%; VACV Venus inh: -19.3%; Marburg entry inh: inconclusive

Results for COc1ccccc1C1(O)CCN(CC(=O)Nc2nc(-c3ccccc3)cs2)CC1 ?
FMDV inh: 25.1µM*; Lassa entry inh: 5.62µM*; VACV mCherry inh: -19.7%; VACV Venus inh: -10.0%; Marburg entry inh: inconclusive

How did CCc1ccc(OCCn2c(C3CC(=O)N(Cc4ccc(F)cc4)C3)nc3ccccc32)cc1 (configuration not stated) do in these assays?
FMDV inh: -40.7%; Lassa entry inh: -21.1%[46.1 µM]; VACV mCherry inh: inconclusive; VACV Venus inh: 11.2µM*; Marburg entry inh: inconclusive

How did C=CCCCN1C=C(C(C)=O)C(c2ccccc2)NC1=O (configuration not stated) do in these assays?
Marburg entry inh: 18.2%[14.2 µM]

Results for C[C@H]1C[C@@H](C)O[C@@]2(C1)C(=O)N(Cc1ccccc1C(F)(F)F)c1ccccc12 ?
Marburg entry inh: -15.0%[14.2 µM]

How did Cc1csc(NC(=O)c2ccc3ccccc3n2)n1 do in these assays?
FMDV inh: -36.6%; Lassa entry inh: inconclusive; VACV mCherry inh: -9.4%; VACV Venus inh: -13.0%; Marburg entry inh: inconclusive

Results for COc1ccc(/C=N/n2c(C)nc3ccccc3c2=O)cc1 ?
FMDV inh: 37.6%; Lassa entry inh: -6.5%; VACV mCherry inh: -6.6%; VACV Venus inh: -7.4%; Marburg entry inh: inconclusive

How did CC(C)n1c(-c2ccco2)csc1=Nc1cccnc1 do in these assays?
FMDV inh: 25.1µM*; Lassa entry inh: -13.4%; VACV mCherry inh: inconclusive; VACV Venus inh: -29.5%; Marburg entry inh: -23.7%

How did COC(=O)c1ccccc1C(=O)NCC1Cc2cc(-c3nc(C)cnc3C)ccc2O1 (configuration not stated) do in these assays?
FMDV inh: -2.5%; VACV mCherry inh: -3.0%; VACV Venus inh: -1.2%

What do the screens show for `Cc1cccc(-n2ncc3c(N(C)C4CCCCC4)ncnc32)c1`?
FMDV inh: 17.8µM*; VACV mCherry inh: inactive; VACV Venus inh: -20.8%

Results for COCc1c(C(=O)NC2CCOC(C)(C)C2)cnn1-c1nccc(-c2cccs2)n1 (configuration not stated) ?
FMDV inh: 30.7%; VACV mCherry inh: -4.9%; VACV Venus inh: 4.8%

How did COc1ccc(CCn2c(C)cc(C(=O)CCl)c2C)cc1OC do in these assays?
FMDV inh: 20µM*

How did NC(N)=NN=C1CCC(c2ccccc2)CC1 (configuration not stated) do in these assays?
FMDV inh: 7.08µM*; Lassa entry inh: -8.0%[46.1 µM]; VACV mCherry inh: -26.7%; VACV Venus inh: -6.0%; Marburg entry inh: 14.1%[46.1 µM]

What do the screens show for `CCn1c(SCC(=O)N/N=C/c2ccc(C)o2)nnc1-c1ccc(C(C)(C)C)cc1`?
FMDV inh: 31.6µM*; Lassa entry inh: inconclusive; VACV mCherry inh: -19.4%; VACV Venus inh: -17.6%; Marburg entry inh: -20.9%

Screening data from PubChem.
